# LANA-H2B inh – blocks KSHV LANA binding to histone H2A/H2B; Q9QR71; cell-free LANA-H2A/H2B peptide, fluorescence polarization; inhibition, % (test concentration not listed); 0.6% of 320,000 active; in the data active = inhibition mostly above about 10%, no sharp cut-off; inactive = mostly below about 6.7%
# Rtt109 HAT inh – inhibitors of Candida albicans Rtt109/Vps75 histone acetyltransferase | Q5AAJ8 | 0.16% of 330,000 active | inhibition, % at 34.9 µM | purified Rtt109/Vps75, ThioGlo CoA-SH fluorescence, 4 h | AID 540336;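 active = inhibition of at least 50% in every replicate; inconclusive = best replicate reaches 50% inhibition but some replicates fall short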
# rCAG binder – binds r(CAG) RNA repeats | r(CAG) RNA repeat, TO-PRO-1 dye displacement fluorescence | inhibition, % at 3 µM | 1.3% of 370,000 active | AID 651821;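 active = inhibition above the plate cutoff, the mean of all test compounds on that plate plus 3 SD, cut at about 35% in these data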;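 also: 0% = DMSO alone and 100% = 100 µM mitoxantrone as full dye displacement; higher means more dye released from RNA so lower well fluorescence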
# ALR inh – blocks human ALR sulfhydryl oxidase activity. 3.8% of 290,000 active. purified ALR, DTT oxidation, H2O2 HRP-luminol luminescence. inhibition, % (concentration not given with the values). P55789;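 active = mean replicate inhibition above about 79%, with every replicate also reaching it, limit read from the data; inconclusive = only one of the two criteria met; inactive = mean below limit and not every replicate reaching it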
# PRMT1 inh – blocks human protein arginine methyltransferase 1 | Q99873 | recombinant PRMT1, activity-based probe fluorescence polarization | inhibition, % at 2.79 µM | 1.3% of 370,000 active;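 active = inhibition above about 21% made by adding two undisclosed values, limit read from the data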
# ABHD5-PLIN5 inh – inhibitors of human ABHD5-perilipin-5 interaction. Split G. princeps luciferase complementation, luminescence, 4 h. inhibition, % at 4 µM. Q00G26+Q8WTS1. AID 602281. 0.78% of 360,000 active;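 active = inhibition above the mean inhibition across every tested compound plus 3 SD, cut at about 22% in these data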;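 also: 0% = DMSO only wells and the 100% control is not disclosed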
# Target sequence (Q00G26 whole entry, looked up): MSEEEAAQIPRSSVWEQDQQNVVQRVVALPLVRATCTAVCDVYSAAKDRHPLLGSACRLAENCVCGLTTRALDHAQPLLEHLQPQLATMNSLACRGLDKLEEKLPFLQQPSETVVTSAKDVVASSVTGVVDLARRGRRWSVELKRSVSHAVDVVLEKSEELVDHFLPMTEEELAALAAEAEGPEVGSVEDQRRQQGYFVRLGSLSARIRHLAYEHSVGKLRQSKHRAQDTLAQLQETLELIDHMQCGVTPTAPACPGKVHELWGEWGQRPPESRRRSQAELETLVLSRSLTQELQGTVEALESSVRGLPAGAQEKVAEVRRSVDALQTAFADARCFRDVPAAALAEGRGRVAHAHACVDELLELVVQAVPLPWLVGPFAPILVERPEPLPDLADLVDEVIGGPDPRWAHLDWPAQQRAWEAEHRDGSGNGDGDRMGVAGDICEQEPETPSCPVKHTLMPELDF
# Target sequence (Q8WTS1 whole entry, looked up): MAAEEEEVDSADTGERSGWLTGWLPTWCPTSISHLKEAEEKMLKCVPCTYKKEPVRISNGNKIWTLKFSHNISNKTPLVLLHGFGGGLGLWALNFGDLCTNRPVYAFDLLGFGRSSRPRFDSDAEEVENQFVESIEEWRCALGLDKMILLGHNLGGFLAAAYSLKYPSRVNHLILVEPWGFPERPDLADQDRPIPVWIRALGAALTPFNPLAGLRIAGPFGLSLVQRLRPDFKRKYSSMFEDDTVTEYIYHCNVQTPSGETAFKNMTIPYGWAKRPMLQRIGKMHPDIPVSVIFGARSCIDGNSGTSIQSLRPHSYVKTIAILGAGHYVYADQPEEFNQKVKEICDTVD
# rCAG bind conf – r(CAG) RNA repeat binding, confirmation; shares compounds with rCAG binder; inhibition, % at 3 µM; TO-PRO-1 dye displacement fluorescence; 70% of 4,300 active;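 active = inhibition above a per-plate cutoff, the mean inhibition of sample wells plus 3 SD, cut at about 35% in these data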;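 also: loss of TO-PRO-1 fluorescence as compound displaces dye from 1x1 AA loop RNA; 0% = DMSO only wells and 100% = 100 µM mitoxantrone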
# dCAG dye counter – counter-screen for rCAG RNA binders: DNA CAG dye complex inhibitors; AID 652068; 94% of 4,300 active; inhibition, % at 3 µM; shares compounds with rCAG binder; d(CAG) DNA oligo TO-PRO-1 dye displacement, fluorescence;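 active = inhibition above its plate's cutoff, the mean test-well inhibition plus 3 SD, cut at about 4.8% in these data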;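 also: 0% = DNA dye mix with DMSO and 100% = 100 µM mitoxantrone; hits displace the dye from DNA and so lower well fluorescence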
# dCAG dye DR – DNA CAG dye complex inhibition, dose response counter-screen; shares compounds with rCAG binder; DNA CAG/GTC duplex TO-PRO-1 dye displacement fluorescence; IC50, µM; 20% of 250 active; in the data active = IC50 below about 10 µM
# * marks the source's active call; other numbers are inactive results; i = inactive; ? = inconclusive; . = not tested or not shown. Hits are enriched below; roughly 5.9% of the tested compounds scored in any of these assays.
SMILES,LANA-H2B inh,Rtt109 HAT inh,rCAG binder,ALR inh,PRMT1 inh,ABHD5-PLIN5 inh,rCAG bind conf,dCAG dye counter,others
O=[N+]([O-])c1cc(Br)c(O)c(/C=N/Nc2nnnn2-c2cccc3ccccc23)c1,0,1,92*,15,5,4,89*,63*,
O=C(Nc1cccc(C(F)(F)F)c1)c1cccc(NS(=O)(=O)c2ccc(Br)c(C(=O)O)c2)c1,0,9,13,4,2,-2,.,.,
Cc1cc(C)c2nc(NNC(=O)c3ccc(S(=O)(=O)N4CC(C)CC(C)C4)cc3)sc2c1 (stereo not drawn),1,0,43*,-2,12,29*,49*,24*,
CCCOc1ccc(N2C(=O)CC(NCc3ccc(S(N)(=O)=O)cc3)C2=O)cc1 (stereo not drawn),-1,7,1,-5,18,2,.,.,
COc1ccc(C=C2SC(=S)N(CCCC(=O)Nc3ccc(C(=O)O)c(O)c3)C2=O)cc1OC,.,.,80*,.,4,-5,75*,41*,
Cc1noc(C)c1CSCC(=O)Nc1nc2c(F)cc(F)cc2s1,2,14,36*,37,17,1,29,18*,
COc1ccc(NC(=O)CSc2nc3[nH]c(=O)cc(O)c3s2)c(OC)c1,3,-1,27,41,9,-6,.,.,
COCCN1C(=O)c2ccc(C(=O)O)cc2C1=O,2,.,-1,-5,1,4,.,.,
CCOC(=O)C1(C)CCN1C(=O)COc1ccc(C(C)(C)C)cc1 (stereo not drawn),.,.,-3,.,-2,0,.,.,
CN(Cc1cc(Cl)cc(Cl)c1)CC(C(=O)c1ccccc1)c1ccccc1 (stereo not drawn),.,1,0,.,3,7,.,.,
Cc1ccc(Nc2cc(C)nn2-c2nc(C)cc(C)n2)cc1,0,0,-2,14,0,7,.,.,
O=C(Nc1ccccc1C(=O)Nc1nnc(C(F)(F)F)s1)c1ccccc1,-5,-15,38*,-3,5,6,72*,33*,
CCCCCCCCN1C(=O)[C@@H](CC(=O)N2CCN(C(=O)C3CC3)CC2)C[C@@]2(C(=O)OC)C1=C[C@H](C(C)C)O[C@@H]2C1CC1,.,.,7,.,4,.,.,.,
CSc1nc(SCC(=O)O)c2sc3nc(-c4ccccc4)c4c(c3c2n1)CCC4,.,-2,39*,.,4,8,63*,38*,
COc1cccc(OCC(=O)Nc2cc(NC(=O)COc3cccc(OC)c3)cc(C(=O)O)c2)c1,3,4,55*,99*,-1,-1,53*,18*,
O=C(O)COc1ccc(NC(=O)c2ccc3c(c2)C(=O)N(Cc2ccccc2)C3=O)cc1,0,6,47*,3,0,-12,28,6.2*,
Cc1csc(NC(=O)Nc2ccc(Cl)cc2)n1,-1,-2,38*,1,1,-4,7,9.5*,
N#C/C(=C\c1ccc(O)c(O)c1)C(=O)NCCc1ccccc1,3,14,39*,98*,12,0,44*,13*,
COC(=O)C1CN(Cc2ccc(F)cc2)CCS(=O)(=O)N1Cc1ccc(F)cc1 (stereo not drawn),.,.,1,.,-2,.,.,.,
CC(=O)Nc1ccc(S(=O)(=O)Nc2nc3ccccc3nc2N2CCc3ccccc3C2)cc1,-1,5,49*,-5,-1,5,60*,25*,
COCCn1c(=S)[nH]c2cc(C(=O)N3CCN(C4CCCCC4)CC3)ccc2c1=O,.,.,1,.,-2,-1,.,.,
COc1cccc(/C=C2\SC(=S)N(NS(=O)(=O)c3ccccc3)C2=O)c1OC,4,0,74*,97*,3,-7,65*,28*,
COC(=O)[C@]12C[C@H](CC(=O)N3CCSCC3)C(=O)N(Cc3ccc(Cl)cc3Cl)C1=C[C@H](COCc1ccccc1)O[C@@H]2C,.,.,6,.,-2,.,.,.,
Cc1nc(NS(=O)(=O)c2ccccc2)sc1C(=O)NN,0,11,83*,11,0,-2,9,4,
N#CCSc1n[nH]c2nc3c(c(=O)n12)C1(CCCC1)Cc1ccccc1-3,-3,-143,50*,5,9,-18,55*,18*,dCAG dye DR=i
SMILES,LANA-H2B inh,Rtt109 HAT inh,rCAG binder,ALR inh,PRMT1 inh,ABHD5-PLIN5 inh,rCAG bind conf,dCAG dye counter,others
Oc1ccc(Cl)cc1CNc1ccc(Br)cn1,-4,-6,1,-3,-2,-18,.,.,
COCCn1c(SC(C)C(=O)Nc2ncc(Cl)cc2Cl)nc2ccccc21 (stereo not drawn),-5,18,-1,.,2,4,.,.,
N#CC1C(=N)Cc2ccccc2-c2ccccc21 (stereo not drawn),.,-3,2,.,1,-7,.,.,
COC(=O)C1=C(C)N(Cc2ccc(Cl)cc2)C(=S)NC1c1ccc(Br)cc1 (stereo not drawn),.,.,6,.,2,.,.,.,
O=C(CCN1C(=O)S/C(=C/c2ccc(F)cc2)C1=O)Nc1ccc(O)c(C(=O)O)c1,1,-7,51*,4,2,0,36*,9.1*,
COC(=O)/C(=C\c1ccc(O)cc1)c1nc2ccccc2[nH]1,-6,.,2,.,2,-4,.,.,
NN=C1c2ccccc2C(=O)C1C(=O)C(c1ccccc1)c1ccccc1 (stereo not drawn),.,0,45*,.,3,-3,44*,28*,
CSc1ccc(C(c2c(C(=O)O)[nH]c3ccccc23)c2c(C(=O)O)[nH]c3ccccc23)cc1,3,26,89*,52,-5,6,82*,50*,
Cc1ccc2oc(=O)c(/C=C(\O)c3cccs3)nc2c1,4,9,0,3,4,-2,.,.,
O=C(CN1C(=O)S/C(=C/C=C/c2ccccc2)C1=O)Nc1ccc(C(=O)O)cc1,0,1,65*,6,4,20,45*,15*,
COc1ccc(/C=C2/SC(=O)N(NS(=O)(=O)c3ccccc3)C2=S)cc1OC,-4,79*,69*,-7,4,-14,58*,23*,
O=C(O)c1ccc(NC(=O)c2ccc(Cl)cc2)c(NC(=O)c2ccc(Cl)cc2)c1,-3,-1,71*,3,4,5,59*,23*,
O=C(C(=O)N1CCC(CNS(=O)(=O)c2ccc(C(F)(F)F)cc2)CC1)c1cccs1,.,.,2,.,-5,.,.,.,
CCOc1ccc(N2C(=O)CSC2=S)cc1,7,3,4,-41,13,-11,.,.,
COc1ccc(S(=O)(=O)NC(=O)C2(C)CCN2C(=O)Cc2ccc(-c3ccccc3)cc2)cc1 (stereo not drawn),.,.,46*,.,2,-13,44*,16*,

# Screens deposited in PubChem by several laboratories.
